# Measurements as given in PubChem BioAssay (NCI).
# About 83,000 compounds went through this panel and 20% of them were active in at least one assay; those are over-represented in the sample as a whole.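 Activity criterion: percent growth below 10, measured after cells in 96-well plates were exposed to a single compound concentration for 48 hours.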 Values without a mark were called inactive. The source made the active and inactive calls.
# How the values were obtained:
# Assay in all cases: NCI-60 one-dose screen, 48 h (100 = growth as untreated, 0 = no growth, -100 = all killed)
# Conditions in all cases: 10 µM unless noted
# NCI-H23 lung = test system: NCI-H23 lung
# NCI-H226 lung = test system: NCI-H226 lung
# NCI-H322M lung = test system: NCI-H322M lung
# HOP-62 NSCLC = test system: HOP-62 NSCLC
# NCI-H460 lung = test system: NCI-H460 lung
# HOP-92 NSCLC = test system: HOP-92 NSCLC
# NCI-H522 lung = test system: NCI-H522 lung
# A549/ATCC NSCLC = test system: A549/ATCC NSCLC
# 786-0 renal = test system: 786-0 renal
# COLO 205 colon = test system: COLO 205 colon
SMILES,growth (NCI-H23 lung),growth (NCI-H226 lung),growth (NCI-H322M lung),growth (HOP-62 NSCLC),growth (NCI-H460 lung),growth (HOP-92 NSCLC),growth (NCI-H522 lung),growth (A549/ATCC NSCLC),growth (786-0 renal),growth (COLO 205 colon)
O=C1/C(=C/c2cccc(Br)c2)COc2ccc(O)c(O)c21,17%,83.4%,25.7%,-30.8% (active),5.86% (active),-41.1% (active),-67.6% (active),11.2%,-86.9% (active),6.56% (active)
COc1ccc(-n2c(=O)n(-c3ccc(-c4nc5ccc(F)cc5s4)cc3)c(=O)c3cccnc32)cc1,89.9%,105%,102%,89.2%,110%,118%,88.8%,96.5%,99.5%,106%
CC(CN)[C@@H]1CC[C@]2(CO)CC[C@]3(C)[C@H](CC[C@@H]4[C@@]5(C)CCC(NCCO)C(C)(C)[C@@H]5CC[C@]43C)[C@@H]12 (stereo not given in full),89.6%,95.8%,86.8%,86.6%,4.46% (active),61.6%,59.3%,59.2%,59.2%,67.5%
CSc1nc(CC(C)C)c(C#N)c(=O)n1C,66.8%,60.3%,84.7%,79.3%,83.3%,8.54% (active),39.2%,80.7%,57.9%,43.3%
CN(C)CCOc1ccc(/C(=C(/CCCCCCCCCC[P+](c2ccccc2)(c2ccccc2)c2ccccc2)c2ccccc2)c2ccccc2)cc1,-83.2% (active),-53.2% (active),-96.6% (active),-66% (active),-79.2% (active),-84.3% (active),-75.1% (active),-64.3% (active),-76.6% (active),-64% (active)
C#CCOc1ccc(C2=NN(CCCC)C3N=C(Cl)c4ncn(CCCC)c4N23)cc1OCC#C (stereo not given),86.9%,90.5%,88.8%,90.4%,88.6%,73.6%,74.7%,80.3%,102%,103%
CC/C(=C(/c1ccc(Cl)cc1)c1ccc(OCCCN(C)C)cc1)c1ccc(OC)cc1,78.6%,104%,67.5%,99.1%,5.32% (active),49.8%,87.3%,49.8%,57.9%,-65.3% (active)
CCN1C(=O)N(CC)C2C1NN=c1s/c(=C\c3ccc(F)cc3)c(=O)n12 (stereo not given),39.3%,63.4%,44.2%,39.3%,5.08% (active),43.6%,-5.22% (active),15.5%,35%,5.08% (active)
Cc1nc2sc(C(=O)Nc3ccccc3)c(N)c2cc1C(O)c1ccccc1 (stereo not given),33.5%,64%,56.3%,39.6%,4.01% (active),63.7%,12.8%,24.4%,40.8%,-8.82% (active)
COc1cc(-c2ccc(-c3ccc(C(=N)N)s3)s2)cc(OC)c1OC,71.5%,89.4%,69.1%,69.9%,17.3%,33.6%,61.5%,32.8%,9.32% (active),-61.8% (active)
CCCCCCCCNC(=O)[C@@H](N)CSCOC(C)=O,87.4%,104%,89.8%,66.7%,72.9%,122%,90.6%,84.3%,106%,109%
CC1(C)CCC[C@]23C(=O)O[C@](O)(C(=O)C4=C[C@@](C)(/C=C/CCCc5ccc6ccc7cccc8ccc5c6c78)CC[C@@]42O)[C@@H]13,-60.6% (active),-69.5% (active),-98.6% (active),-66.1% (active),-74.5% (active),-83.9% (active),-62.6% (active),-70.5% (active),-79.3% (active),-72.4% (active)
COc1ccc(/C=N\NC(=O)c2ccc3nc(-c4ccc(Cl)cc4)[nH]c3c2)cc1,41.6%,73.8%,55.9%,30.3%,5.91% (active),36%,82.6%,12%,3.15% (active),22.9%
CCN1C(=O)N(CC)C2C1NC(=S)N2/N=C/C=C/c1ccccc1 (stereo not given),21.4%,-10.1% (active),46.1%,29.3%,5.19% (active),27.8%,-2.87% (active),16.9%,25.6%,-30.4% (active)
COc1cc(CNC(=O)CCCC/C=C/C(C)C)ccc1OCc1cn(-c2ccc(C(F)(F)F)cc2)nn1,94.6%,53.6%,96.1%,64.6%,16.7%,13.8%,75.6%,49%,2.94% (active),72.6%
COc1ccc(/C=C2/CCc3cc4ccc(OC)cc4[o+]c32)c(O)c1,72.7%,81.5%,84.6%,95.9%,25.3%,56.1%,77.5%,94.9%,-6.35% (active),84.1%
CCCn1cnc2c(c1=N)C(c1ccc(Cl)cc1)c1sc3c(F)cccc3c1O2 (stereo not given),81.8%,85.5%,75.6%,96.9%,66.2%,79.3%,69.7%,76%,69.3%,-67.9% (active)
FC(F)(F)c1cccc(-c2nnn(Cc3cc(-c4cccc(Cl)c4)no3)n2)c1,102%,101%,111%,108%,103%,100%,99.6%,100%,105%,112%
COc1ccc(C2CC(=O)Oc3c(OC)c4c(c(OC)c32)OCO4)cc1 (stereo not given),98.1%,112%,90.1%,84.9%,107%,101%,85.7%,97.6%,100%,103%
COc1ccc(C2=NN3C(C2)c2cc(Br)ccc2OC3c2ccncc2)cc1 (stereo not given),81.8%,92.7%,76.4%,79.9%,59.4%,82.7%,60%,71.7%,92.6%,110%
Cc1cc([N+](=O)[O-])ccc1NC(=O)c1ccc2c(c1)nc(-c1ccccc1)n2C1CCCCC1,91.5%,93%,80%,91.8%,87.3%,117%,63.1%,78.8%,86.7%,73.2%
Cn1cc(-c2nc(-c3c[nH]c4c(Cl)nccc34)cs2)c2ccccc21,98.6%,103%,99.4%,92.5%,95.5%,80.4%,85.5%,66.7%,87.4%,102%
CC(C)(C)n1cc(-c2ccnc(NCCNS(=O)(=O)c3ccc(C(F)(F)F)cc3)c2)c(-c2ccccc2)n1,83%,89.4%,99.5%,97.8%,93.8%,3.62% (active),85.9%,78.2%,80.5%,87.3%
CCn1c2ccccc2c2cc(C(O)c3cccc4ncccc34)ccc21 (stereo not given),-42.3% (active),23.7%,34.8%,32.8%,10.1%,29.3%,8.82% (active),20.7%,6.42% (active),-33.9% (active)
CN(C)CCCN(CCC1CCCCC1)CCC1CCCCC1,66.4%,94.8%,80.1%,64.3%,-2.63% (active),28.8%,48.8%,52.5%,56.2%,-54.4% (active)
CN(C)C(=O)OCc1ccc2c(Cl)cc(Cl)c(O)c2n1,51.2%,68.3%,53.8%,27.3%,31.3%,58.8%,65.1%,25%,48.7%,104%
Cc1ccc(C23CCC(=O)N2CCc2cncn23)cc1 (stereo not given),97.4%,96.2%,99.3%,94.8%,110%,87.2%,87.9%,96.7%,108%,98.6%
